Data on 62 compounds can be found in PubChem BioAssay AID1626 (SRMLSC, 2009).

Each structure is given as a SMILES string. In all, about 220,000 compounds went through this assay and about 2,000 (0.91%) were called active. Inconclusive results (about 2%) are left out. No stated cut-off is given here; in the data, inconclusive means inhibition above about 80% without an active follow-up result; inactive means below that; test concentration not stated here. Only a sample is shown. Entries with a potency or affinity are not part of this list.

The test can be described thus: M. tuberculosis H37Rv growth inhibitors, H37Rv strain (AID 1626).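 Further: bacteria incubated seven days before Alamar blue readout; 0% = bacteria only wells and 100% = bacteria with antibiotic wells.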 To be noted: active compounds read high, concentration not given here.
As to `O=C(CSCc1ccco1)c1cccs1`, the inhibition was -1.66% (inactive). Turning to `O=C(CSc1nnc(-c2ccc(O)cc2)n1Cc1ccco1)c1cccs1`, the inhibition is 2.2% (inactive). Then `O=S(=O)(c1cccc2cccnc12)N1CCN(Cc2ccc3c(c2)OCO3)CC1`, with -5.89% (inactive); and `Cc1[nH]c2ccccc2c1/C=N/NC(=O)CNC(=O)COc1ccccc1`, with 10% (inactive). With `COc1ccc(OC)c(-c2nc(CN3CCCCC3c3cccnc3)c(C)o2)c1` (configuration not stated), the inhibition is -0.43% (inactive). `COc1ccc(-c2noc(CN3CCCCC3c3nccn3C)n2)cc1` (configuration not stated): the inhibition is 6.82% (inactive). Take `CC(C)N(Cc1nccn1C)C(=O)CCc1nnc(CCCc2ccccc2)o1`: the inhibition is -2.35% (inactive). Consider `CCCCNc1nc(N(C)c2ccccc2)nc(-n2ccnc2)n1`, for which the inhibition is 51.3% (inactive). Next, `C=CCNc1nc(-c2ccccc2)nc(-n2ccnc2)n1`: 16.6% (inactive); `Nc1nc(N2CCCCC2)nc(N(c2ccccc2)c2ccccc2)n1`: 1.26% (inactive). In the case of `COc1nc(N(c2ccccc2)c2ccccc2)nc(-n2ccnc2)n1`, the inhibition was 25.8% (inactive). Regarding `c1ccc(N(c2ccccc2)c2nc(-n3ccnc3)nc(-n3ccnc3)n2)cc1`, the inhibition was -4.28% (inactive). On to `c1ccc(-c2ccc(CN3CCN(c4ncccn4)CC3)cc2)cc1`, for which the inhibition is -1.29% (inactive).

Consider `c1ccc(-c2nc(-n3ccnc3)nc(-n3ccnc3)n2)cc1`, for which the inhibition was 3.02% (inactive). With `c1ccc(-c2nc(NC3CC3)nc(-n3ccnc3)n2)cc1`, the inhibition was -0.68% (inactive). As to `Cc1nccc(-c2sc(-c3cccs3)nc2C)n1`, the inhibition is 2.12% (inactive). `COc1ccc(N2C(=O)N(Cc3ccccc3F)c3ccccc3S2(=O)=O)cc1`: the inhibition is 6.95% (inactive). Then `CCCCNC(=O)c1ccc(SCC(=O)N(CC)CC)c([N+](=O)[O-])c1`, with 0.05% (inactive); and `Brc1ccc(Oc2ncc(CN3CCN(c4ccccc4)CC3)s2)cc1`, with 2.17% (inactive). Turning to `Cc1ccc(-c2cn(-c3ccc(OC(F)F)cc3)c3[n+]2CCCCC3)cc1`, the inhibition was -4.29% (inactive). As to `O=C(Cn1nc(-c2nn(CC(=O)c3ccccc3)c3[n+]2CCCCC3)[n+]2c1CCCCC2)c1ccccc1`, the inhibition is 6.97% (inactive).

As to `O=C(O)CCCC(=O)NNC(=O)c1cccc(Br)c1`, the inhibition is 0.6% (inactive).

`COc1cc(CNCc2ccccc2)cc(Cl)c1OC`: the inhibition is 4.65% (inactive). As for `CCOc1cc(CNCCc2ccc(S(N)(=O)=O)cc2)cc(Cl)c1OCc1ccccc1`, the inhibition is 58.8% (inactive).

In the case of `O=C(O)c1ccc(COc2ccccc2/C=C2\NC(=O)N(Cc3ccccc3F)C2=O)cc1`, the inhibition was -2.79% (inactive). In the case of `CN=C(Nc1ccccc1OC)SC1CC(=O)N(c2ccc(C(=O)OC)cc2)C1=O` (configuration not stated), the inhibition was 7.4% (inactive). Regarding `CN=C(Nc1ccccc1)SC1CC(=O)N(c2ccc(C(=O)OC)cc2)C1=O` (configuration not stated), the inhibition was -2.27% (inactive).

Take `COc1ccc(N=Cc2c(O)n(Cc3ccccc3)c(=S)[nH]c2=O)c(OC)c1`: the inhibition is 6.73% (inactive).

In the case of `O=C(CSc1nnc(-c2cccnc2)n1-c1ccccc1)NCc1ccc2c(c1)OCO2`, the inhibition is 6.03% (inactive).

Consider `CC(Oc1ccc(Cl)cc1Cl)c1ccn[nH]1` (configuration not stated), for which the inhibition was 2.27% (inactive). In the case of `O=C(O)CCC(=O)NN1C(=O)c2ccccc2NC1c1ccco1` (configuration not stated), the inhibition is -6.39% (inactive). Then `CC(=O)Nc1ccc2[nH]c3ccccc3c2c1`, with 10.6% (inactive).

With `COc1ccc(NC(=O)c2cc3ccc4c5ccccc5[nH]c4c3cc2O)cc1`, the inhibition is 2.53% (inactive).

On to `CC(OC(=O)c1ccccc1O)C(=O)Nc1cccc(Cl)c1` (configuration not stated), for which the inhibition was 3.01% (inactive).

`CCOC(=O)Cc1nnc(NC(=O)C(CC)Sc2nc(C)cc(=O)[nH]2)s1` (configuration not stated): the inhibition was -0.83% (inactive).

Turning to `CCOc1ccc2nc(NC(=O)C3=NNC(=O)CC3)sc2c1`, the inhibition was 46.3% (inactive). With `CCOc1ccc2nc(NC(=O)c3cccnc3)sc2c1`, the inhibition is 3.09% (inactive). In the case of `CCOc1ccc2nc(NC(=O)Nc3ccccc3)sc2c1`, the inhibition is 1.1% (inactive). With `CCC(Sc1nc(C)cc(=O)[nH]1)C(=O)Nc1nnc(C)s1` (configuration not stated), the inhibition was -7.53% (inactive).

As to `CCOc1ccc2nc(NC(=O)c3ccoc3C)sc2c1`, the inhibition is 8.64% (inactive). Then `c1ccc(CNC2=NCCCCC2)cc1`, with -3.52% (inactive). `COCCN(CC(=O)NC1CCCCC1)C(=O)CSc1nc2ccccc2o1`: the inhibition was -4.79% (inactive). On to `CC(C)N1C(=O)c2ccc(C(=O)O)cc2C1=O`, for which the inhibition was 2.62% (inactive). `CCOC(=O)C1=C(C)NC(=S)N(C=O)C1c1ccccc1` (configuration not stated): the inhibition was 6.03% (inactive). Consider `Cc1ccc(SCC(=O)NCc2cccnc2)cc1`, for which the inhibition was -4.12% (inactive). As to `O=c1[nH]c2ccccc2c2nc3ccccn3c12`, the inhibition was -1.5% (inactive).

As to `O=c1[nH]c2ccccc2c(O)c1O`, the inhibition was -3.51% (inactive). On to `Cc1ccc(-c2nc(CS(=O)CC(=O)NCc3ccccc3)c(C)o2)cc1` (configuration not stated), for which the inhibition was 3.18% (inactive). On to `O=C(Nc1ccc(N2CCOCC2)cc1)C1CC1`, for which the inhibition is -4.12% (inactive). With `CS(=O)(=O)N1CCC(C(=O)Nc2ccc(Oc3ccccc3)cc2)CC1`, the inhibition is 2.66% (inactive). Take `COc1ccc(NC(=O)C2CCCO2)cc1` (configuration not stated): the inhibition is -10% (inactive). Turning to `O=C(Nc1ccc(Nc2ccccc2)cc1)C1CC1`, the inhibition was -4.99% (inactive).

Regarding `O=C(Nc1ccc(Oc2ccc(NC(=O)C3CCCO3)cc2)cc1)C1CCCO1` (configuration not stated), the inhibition was -8.27% (inactive).

For `O=C(Nc1ccc(Cc2ccc(NC(=O)C3CC3)cc2)cc1)C1CC1`, the inhibition is 7.74% (inactive). Consider `O=C(CCc1n[nH]c(=O)[nH]c1=O)N1CCCCC1`, for which the inhibition is -1.04% (inactive). For the compound `COc1cc(C(O)P(=O)(OCC(C)C)c2ccc(N(C)C)cc2)cc(OC)c1OC` (configuration not stated), the inhibition is -2.15% (inactive). Take `CCCc1[nH]nc2c1C(c1ccc(OCCN3CCOCC3)c(OC)c1)C(C#N)=C(N)O2` (configuration not stated): the inhibition is -0.42% (inactive).

In the case of `CC1CCCN(c2nc(-c3cccnc3)nc3scc(-c4ccccc4)c23)C1` (configuration not stated), the inhibition was 10.2% (inactive). In the case of `OCC1CCCN(c2nc(CN3CCCCC3)nc3scc(-c4ccccc4)c23)C1` (configuration not stated), the inhibition was 1.65% (inactive). As to `CCC(CO)Nc1nc(CN2CCCCC2)nc2scc(-c3ccccc3)c12` (configuration not stated), the inhibition was 7.81% (inactive). Regarding `CN1CCN(c2nc(-c3cccnc3)nc3scc(-c4ccccc4)c23)CC1`, the inhibition was -0.01% (inactive). Take `CCCn1nc(C(=O)Nc2nnc(CC)s2)c2ccccc2c1=O`: the inhibition is -9.02% (inactive).
